# A structure can be active in one record and inactive in another. Activity calls are given as the source filed them. The calls were made as follows: active = hit-call score of the fitted dose curve at least 0.9, where 1 is the maximum; inactive = score below 0.9.
# Read-out: Cytochrome P450 (CYP2B6), CYP2B6 (gene 1555)
# Assay: LTEA_HepaRG_CYP2B6: Life Technologies and Expression Analysis (LTEA) Assay for Cytochrome P450 (CYP2B6) using HepaRG (AID 2283481)
# Details: mRNA level, 48 h; actives raise or lower the signal
# Method: LTEA_HepaRG is a cell based, multiplexed-readout assay that uses HepaRG, a human liver cell line, with measurements taken at 48 hours after chemical dosing on a 96-well plate.LTEA_HepaRG_CYP2B6 is one of 102 assay component(s) measured in the LTEA HepaRG cell culture assay. It is a marker of NR mediated metabolism.Data from the assay component LTEA_HepaRG_CYP2B6 was analyzed into 1 endpoint. This assay endpoint, LTEA_HepaRG_CYP2B6, was analyzed with bidirectional fitting relative to DMSO as the negative control and baseline of activity. Using a type of inducible reporter, measures of mRNA induction for gain or loss-of-signal activity can be used to understand regulation of transcription factor activity. To generalize the intended target to other relatable targets, this assay endpoint is annotated to the cyp intended target family, where the subfamily is xenobiotic metabolism.
# A total of 1060 chemcials from the ToxCast library were tested in eight-point concentration-response experiments. Cell culture and cytotoxicity assays were conducted at Thermo Fisher Scientific's Custom Services facility (Madison, WI). A single lot of human HepaRG cells (Thermo Fisher Scientific, Frederick, MD) was used for the cell culture experiments. 96-well format collagen type I coated plates of human HepaRG cells were prepared using established methods. Briefly, cryopreserved HepaRG cells were thawed, plated at a density of approximately 100,000 cells/well in HepaRG Thaw, Plate, and General Purpose media (HPRG770, Thermo Fisher Scientific), and incubated for 48 hours. 0.5% DMSO was selected as vehicle control to balance the requisite need of DMSO in HepaRG cultures to maintain differentiation (for example, baseline metabolism, proportions of hepatocytes vs. cholangiocytes), while enabling further hepatic receptor pathway activation (for example, PXR and CAR) in response to chemical exposure. 48 hours after plating, the culture medium was replaced with HepaRG Serum-Free Incudtion Media. Cells were exposed to each test chemical in duplicate and maintained in CO2 incubators for another 48 hours. Chemical plates were thawed to room temperature and 200x concentrations of treatment groups were prepared. 8-point conentration-reponse curves were made with the highest exposure at 100 uM, followed by half-log dilutions, all in 0.5% DMSO. Each test plate contained variouse controls, induction positive controls (1mM phenobarbital), cytotoxicity positive controls ([…] aflatoxin B1), vehicle controls (0.5% DMSO), and total lysis controls (0.5% DMSO). Cell morphology images were taken using an Essen IncuCyte FLR automated microscope, with six 96-well plates imaged in about 24 minutes. Images were captured and exported and JPEG files. Spent culture media was transfered to black-well plates for the LDH assay, and remaining media was sorted at -80 C for later use. Cells were treated with RLT buffer and frozen until shipped for gene expression analysis. Total RNA was isolated from the cell suspension in 75 uL of Buffer RLT (Qiagen, Germantown, MD 20874) by Quintiles/Expression Analysis (Durham, NC) using a custom isolation procedure. Total RNA from each plate well was transferred to a preamplification plate. Fluidigm's 96.96 Dynamic ArrayTM (Fluidigm, Amsterdam, the Netherlands) technology was used for gene expression analyses by quantitative reverse transcription polymerase chain reaction (qRT-PCR, performed by Quintiles/Expression Analysis, Durham, NC)89. Standard TaqManTM Assays (Applied Biosystems/ThermoFisher Scientific, Foster City, CA) were used to assess the expression of 93 genes selected based on their selectivity and sensitivity to important hepatic receptors known to be modulated by environmental chemicals; importance in human hepatocyte functionality; and hepatotoxicity. […]
SMILES,AC50,outcome
CC[C@H](c1ccc(O)cc1)[C@@H](CC)c1ccc(O)cc1,79.4 µM (active),–
CC(=O)CC(C)(C)O,–,inactive
O=[N+]([O-])c1ccc(O)cc1,19.9 µM (active),inactive
CC1=C(/C=C/C(C)=C/C=C/C(C)=C/C(=O)O)C(C)(C)CCC1,6.58 µM (active),–
C=C(C)C(=O)OCCC(F)(F)C(F)(F)C(F)(F)C(F)(F)C(F)(F)C(F)(F)F,11.8 µM (active),–
CC(C)(C)CC(C)(C)c1ccc(O)c(-n2nc3ccccc3n2)c1,13.1 µM (active),–
CCCCCCCCCCCCCCCS(=O)(=O)Oc1ccccc1,3.1 µM (active),–
CC(C)(C)c1cccc(C(C)(C)C)c1O,–,inactive
Oc1cc2ccccc2c2ccccc12,–,inactive
NC(=O)N1C(=O)C(C(=O)c2cc(Cl)cs2)c2cc(F)c(Cl)cc21 (stereo not given),16.3 µM (active),–
C[C@@H]1C[C@H]2[C@@H]3CCC4=CC(=O)C=C[C@]4(C)[C@@]3(F)[C@@H](O)C[C@]2(C)[C@@]1(O)C(=O)COP(=O)(O)O,–,inactive
O=C(O)c1ccccc1C(c1ccc(O)cc1)c1ccc(O)cc1,3.65 µM (active),–
OC1CCC(C2CCCCC2)CC1 (stereo not given),–,inactive
CC(C)(C)c1cc(C(C)(C)C)c(O)c(C(C)(C)C)c1,8.66 µM (active),–
C#C[C@]1(O)CC[C@H]2[C@@H]3CCC4=CC(=O)CC[C@@H]4[C@H]3CC[C@@]21C,9.72 µM (active),–
CC(=O)NC1(c2cccc(F)c2)CCN(CC[C@@]2(c3ccc(Cl)c(Cl)c3)CN(c3ccccc3)C(=O)CO2)CC1,–,inactive
CCc1nn(C2CCCCC2)c2cc(C3(C#N)CCC(C(=O)O)CC3)ccc12 (stereo not given),82.8 µM (active),–
O=c1c(-c2ccc(O)cc2)coc2cc(O)ccc12,–,inactive
COCC(C)O (stereo not given),–,inactive
CC(O)CO (stereo not given),–,inactive

SMILES,AC50,outcome
CCCCCCCCC(=O)O,–,inactive
Oc1cccc(O)c1,–,inactive
OC1CCCCC1,–,inactive
CCCCCCCC(=O)O,–,inactive
CN(C)C=O,–,inactive
CCN(CC)CCNc1ccc(CNC=O)c2sc3ccc(OC)cc3c(=O)c12,7.58 µM (active),–
c1ccc2c(c1)ccc1ccccc12,5.8 µM (active),–
c1ccc2cc3c(ccc4ccccc43)cc2c1,9.39 µM (active),–
CCCOc1sc(C(=O)N2CCC(c3cc(CN)ccc3F)CC2)c(C)c1Br,1.96 µM (active),–
CCCCCCC(=O)O,–,inactive
COc1ccc([N+](=O)[O-])cc1N,20.7 µM (active),–
Cc1cc(C)c(O)c(C)c1,3.65 µM (active),–
OCCC(F)(F)C(F)(F)C(F)(F)C(F)(F)C(F)(F)C(F)(F)C(F)(F)C(F)(F)F,–,inactive
ClC1=C(Cl)C(Cl)(Cl)C(Cl)=C1Cl,–,inactive
CCC(C)(C)C1CCC(O)CC1 (stereo not given),16 µM (active),–
NC(=O)N(O)[C@@H]1C=C[C@H](Oc2cccc(Oc3ccc(F)cc3)c2)C1,34.4 µM (active),–
Cc1oc(-c2ccccc2)nc1CCOc1ccc(C[C@H](Nc2ccccc2C(=O)c2ccccc2)C(=O)O)cc1,18.5 µM (active),–
CCC(=C(c1ccc(O)cc1)c1ccc(OCCN(C)C)cc1)c1ccccc1,3.08 µM (active),–
N#C[C@@H]1CC(F)(F)CN1C(=O)CNC1CC2CCC(C1)N2c1ncccn1 (stereo not given in full),27.8 µM (active),–
